GALK inhibitor: inhibitors of human galactokinase. P51570. Purified GALK, Kinase-Glo residual ATP luminescence. Potency, µM (highest dose often 57.5 µM), for the others: at the highest dose activity change, negative = inhibition, actives largely listed as inhibitors. actives 0.007% (n = 270,000); note: potency is the fitted concentration of half-maximal effect
Target sequence (P51570 whole entry, looked up): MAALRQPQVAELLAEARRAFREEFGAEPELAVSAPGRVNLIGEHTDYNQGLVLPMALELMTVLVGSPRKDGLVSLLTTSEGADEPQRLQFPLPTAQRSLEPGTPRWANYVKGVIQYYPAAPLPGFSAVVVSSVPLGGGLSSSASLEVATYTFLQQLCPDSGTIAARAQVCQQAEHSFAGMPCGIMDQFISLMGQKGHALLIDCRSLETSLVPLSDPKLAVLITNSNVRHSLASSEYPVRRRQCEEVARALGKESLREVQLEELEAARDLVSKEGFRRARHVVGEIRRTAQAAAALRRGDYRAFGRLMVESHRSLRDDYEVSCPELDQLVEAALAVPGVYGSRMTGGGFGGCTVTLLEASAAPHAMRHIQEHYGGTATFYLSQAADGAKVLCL
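Galactose (100 uM) and ATP (35 uM) were turned over by 5 nM GALK for 1 h at RT. Kinase-Glo Plus then converted the remaining ATP into a luminescent signal.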
TrxR1 substrate: is turned over as a substrate by rat TrxR1 | actives 0.01% (n = 390,000) | O89049 | AID 588456 | Potency, µM (highest dose often 114 µM), inactives show top-dose activity change, negative = substrate turnover | purified TrxR1 substrate turnover, NADPH consumption readout; note: potency is the fitted concentration of half-maximal effect; nearly all actives have a fitted effect of over 50% in size
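Rat TrxR1, dispensed at 90 nM, was prereduced with 400 uM NADPH (final) for 5 min at ~22 deg C, then incubated with compound 15 min before 400 uM selenite. A first-read NADPH fluorescence drop versus no-compound background flagged substrates.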
VP16 counter: counter-screen for ROR gamma inhibitors: Gal4-VP16 reporter. Drosophila S2 Gal4-VP16 UAS-luciferase, luminescence, 20 h. Potency, µM (doses to about 53.6 µM), inactives show at the top dose activity, negative = inhibition, hits mostly inhibitors. actives 3.5% (n = 310,000);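 note: Gal4-VP16 expression switched on by copper sulfate through the metallothionein promoter; potency is the fitted concentration of half-maximal effect; nearly all actives have a fitted effect of over 50% in size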
RORg inh: blocks mouse ROR gamma transcriptional activity; Drosophila S2 Gal4-RORgamma UAS-luciferase reporter, 20 h; Potency, µM (titrated, usually from 53.6 µM), without a hit: at the highest dose activity change, negative = inhibition, most hits filed as inhibitors; actives 5.4% (n = 310,000); note: potency is the fitted concentration of half-maximal effect; nearly all actives have a fitted effect of over 60% in size
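Luciferase reporter read in Schneider cells carrying Gal4-RORγ (mouse) and UAS-Photinus luciferase; cells given compound 1 h before 700 uM copper sulfate induction, then incubated 20 h at ambient temperature.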
Coupling enz: inhibits coupling enzyme system, counter-screen for aldolase hits. actives 0.67% (n = 290,000). coupling enzyme system counterscreen, AmpLite Red fluorescence. activity change, negative = inhibition, % at 58.2 µM, hits read low; in the data active = activity change below about -30%
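Compounds tested against the coupling enzymes alone at 57.5 uM final; readout was AmpLite Red fluorescence (525/598 nm) after 20 min at RT.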
rTrxR1 inhibitor: rat TrxR1 inhibition; Potency, µM (highest dose often 114 µM), for inactives: top-dose activity change, negative = inhibition, hits mostly inhibitors; O89049; recombinant rTrxR1, NADPH fluorescence consumption, selenite substrate; actives 1% (n = 390,000); note: potency is the fitted concentration of half-maximal effect; nearly all actives have a fitted effect of over 65% in size
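Rat TrxR1 (90 nM in the dispensed reagent) was pre-reduced with 400 uM NADPH for 5 min at room temperature, then incubated with compound for 15 min. After 400 uM selenite was added, NADPH fluorescence (Ex 340/Em 450 nm) was followed for 8 min.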
* marks the source's active call; other numbers are inactive results; ? = inconclusive; / = not tested or not shown; ! = a repeat was not active; [ ] = remark or other dose. A selection: hits, their analogues and other compounds. The true share with any hit is near 5.9%. Unless noted, calls come from the whole dose curve; as a rule, active = well fitted curve in the direction sought with a large enough effect; inconclusive = small, poorly fitted or top-dose-only effect, or another doubt; inactive = no such curve, though single readings can be large; an effect the other way counts as inactive or inconclusive. % is set by controls: 0 for no effect and ±100 for the full control effect.

SMILES | GALK inhibitor | TrxR1 substrate | VP16 counter | RORg inh | Coupling enz | rTrxR1 inhibitor
O=[N+]([O-])C1=CC=C2C(=NC3(CCCCC3)N2O)C1=NCCO | 7.6% | -19.0% | -1.7% | ? | -52.8* | ?
C/C(=N\NC(=O)c1ccc2c(c1)OCO2)c1ccco1 | 13.2% | 3.4%[57.1 µM] | ? | ? | 6.4 | 15.8%[57.1 µM]
Cc1cc(Oc2nc3c(C)cccn3c(=O)c2/C=C(\C#N)S(=O)(=O)c2ccccc2)ccc1Cl | -3.4% | -4.4% | -2.2% | -22.3% | 3.5 | -2.8%
O=[N+]([O-])c1cc([N+](=O)[O-])c2nonc2c1Nc1ccc(O)cc1 | 7.0% | -16.0% | 12.6µM* | 11.2µM* | -2.7 | 28.2µM*
Cc1ccc(C)c(NC(=S)NCc2cccs2)c1 | 2.6% | -0.7% | 11.2µM* | 3.98µM* | 0.6 | 3.5%
Cc1cc2c(sc3c(C)ccc(C)c32)c(C)n1 | -1.8% | 1.2%[57.1 µM] | -6.2% | 17.8µM* | 8.7 | 10.0%[57.1 µM]
CCOC(=O)c1ccccc1NC(=O)c1ccc2c(Cl)c3c(nc2c1)CCC3 | / | -2.3% | / | / | / | 11.1%
Cc1ccc(C)c(N2CCN(c3cc(C)nc4c(-c5ccc(Cl)cc5)c(C)nn34)CC2)c1 | / | 1.4% | / | / | / | -3.6%
COc1ccc(C(=O)O/N=C(/c2ccccc2)c2ccncc2)cc1 | -0.7% | -4.3% | -25.2% | 22.3% | 2.1 | 16.3%
Cc1ccc(-c2cc(-c3ccccc3Cl)c(C#N)c(N)n2)o1 | -2.0% | 248.6% | -4.9% | ? | -2.5 | ?
Fc1ccc(CNC(=S)NCc2ccc(F)cc2)cc1 | -2.8% | 23.8% | ? | 11.2µM* | -1.1 | 26.5%[57.1 µM]
O=C(c1ccc2c(=O)n(Cc3ccccc3Cl)c(=S)[nH]c2c1)N1CCCC1 | -4.3% | 0.4% | ? | 11.2µM* | / | 5.9%
O=C(COc1ccc(Cl)cc1)NCC(=O)N1CCC2(CC1)NCCc1[nH]cnc12 | -2.6% | 4.4% | -3.9% | -2.7% | / | 11.6%
Cc1cccc(C(=O)NC(C)C(c2cccs2)N2CCOCC2)c1 (configuration not stated) | -2.4% | 9.5% | 9.8% | 15.0% | 1.3 | 29.1%
COc1ccc(OC)c(/C=C/c2ccc3ccccc3n2)c1 | / | 92.6% | / | / | / | 64.8%
COc1ccc(N2C(=O)CC(N(C)CCc3ccc(OC)c(OC)c3)C2=O)cc1 (configuration not stated) | 2.8% | 6.5%[11.4 µM] | -16.2% | 7.3% | -2.9 | 17.4%[11.4 µM]
CCc1nnc(NS(=O)(=O)c2ccc(NC(=S)NC(=O)c3ccccc3)cc2)s1 | -0.1% | -16.0% | -5.3% | 15.8%[10 µM] | 0.9 | 28.2µM*
NC(N)=NS(=O)(=O)c1ccc(NC(=S)NC(=O)/C=C/c2ccccc2)cc1 | -1.6% | 5.3% | -6.7% | 10.2%[1.91 µM] | -2.8 | 33.7%
Cc1cc2nc3c(=O)[nH]c(=O)[nH]c3nc2c([N+](=O)[O-])c1N | 4.3% | -18.2% | -0.3% | 15.7% | -30.0* | -10.2%
CCc1ccc(NC(=O)CC2C(=O)OCCN2CC)cc1 (configuration not stated) | / | 9.9%[11.4 µM] | / | / | / | 6.31µM*
COc1cccc(C2CCCN2Cc2nc(-c3sccc3C)oc2C)c1 (configuration not stated) | 0.6% | 3.8% | 4.3% | 28.2µM* | -2.4 | ?
O=[N+]([O-])c1cc([N+](=O)[O-])c2nonc2c1Nc1ccccc1O | -2.1% | -14.2% | -8.6% | -17.6% | 2.1 | -22.2%
O=C(N/N=C/c1cccs1)c1cccc(NC(=O)c2ccccc2Cl)c1 | 0.8% | 3.3%[57.1 µM] | 14.1µM* | ? | 3.7 | 9.0%[57.1 µM]
Cc1ncc2c(c1OC(=O)c1ccccc1)COC(C)(C)OC2 | 4.3% | 3.2% | 4.5% | -3.1% | 1.2 | 5.1%
C/C(=C\c1ccccc1)CN1CCN(C(C)C)C(CCO)C1 (configuration not stated) | -3.0% | -0.7% | 6.5% | -19.5% | 0.2 | 3.2%
SMILES | GALK inhibitor | TrxR1 substrate | VP16 counter | RORg inh | Coupling enz | rTrxR1 inhibitor
C=CCn1c(=S)[nH]c2cc(-c3ccccc3)sc2c1=O | 5.5% | -3.2% | 2µM* | 1µM* | 2.9 | -1.5%
COC(=O)N1C(=O)[C@@](c2ccccc2)(C2CCCCC2)N1C(=O)OC | / | 1.6% | -8.1% | 7.94µM* | -5.8 | 44.7µM*
Cc1nc(NCCO)c2nc(-c3ccccc3)n(CC3CCN(C)CC3)c2n1 | / | / | 5.4% | -21.6% | 2.3 | /
CC(=O)N1CN(Cc2ccccn2)Cc2c1sc1c2CCCC1 | -1.7% | -2.5% | -2.5% | -26.5% | -6.9 | 50.1µM*
Cc1noc(C)c1CSCC(=O)Nc1cc(S(=O)(=O)N2CCCCC2)ccc1OC(C)C | / | -2.8%[57.1 µM] | / | / | / | -1.6%[57.1 µM]
CCCCCCc1ccc(C(=O)CCN(C)C)cc1 | / | -0.8% | -3.6% | / | 5.8 | 10µM*
Cc1cc(C)c(S(=O)(=O)N(C2=NCCS2)S(=O)(=O)c2c(C)cc(C)cc2C)c(C)c1 | -2.9% | 9.0%[57.1 µM] | -8.1% | 15.8µM* | 0.6 | 17.4%[57.1 µM]
CC(C)n1c(-c2ccc(C(C)(C)C)cc2)n[nH]c1=S | -1.3% | -1.6% | 10µM* | 4.47µM* | -1.3 | -14.2%
O=C(CNc1cccc2ccccc12)N/N=C/C(Br)=C/c1ccccc1 | / | 3.9%[57.1 µM] | -16.5% | -1.1% | -4.3 | -6.2%
CCCCn1c(Nc2ccc(OC)cc2)nc2ccccc21 | 10.2% | -4.0% | ? | 10µM* | 0.2 | 18.2%
O=C(CN1CCN(Cc2ccccc2)CC1)N1CCCc2c1c(=O)oc1ccc(O)cc21 | 1.5% | -14.5% | -11.5% | 5.1% | 6.8 | -10.4%
CCC(=O)c1ccc(OCC(=O)Nc2ccccc2N2CCOCC2)cc1 | / | 3.7% | / | / | / | 17.8%
CCOC(=O)N1N=C(CC)CC1(O)C(F)(F)F (configuration not stated) | -1.4% | -0.7% | 2.5% | -43.3% | 3.4 | -10.3%
NC(=O)N1c2ccccc2CC(=O)c2ccccc21 | -1.7% | 1.8% | 3.2% | 2.6% | -32.4*! | 10.2%
CCCCN(C)C(=O)c1ccc(S(=O)(=O)N2CCOCC2)cc1 | 1.6% | 8.2%[57.1 µM] | 5.6% | -6.7% | 2.3 | 21.7%[57.1 µM]
COc1cccc(/C=C2/SC(=S)N(CCCC(=O)Nc3ccc(O)cc3)C2=O)c1 | -10.4% | -2.4% | 0.355µM* | 0.355µM* | / | 23.1%
CN=C1N[C@H](c2ccccc2)N(c2ccccc2)S1 | / | 2.1% | 28.2µM* | 10µM* | 0.4 | ?
COc1ccc(-n2c(=S)[nH]c3cc(C(=O)NCc4ccccc4)ccc3c2=O)c(OC)c1 | -0.3% | -15.8%[57.1 µM] | ? | 20µM* | 2.2 | 6.6%[57.1 µM]
CCc1ccc(Nc2nc3ccccc3c(=O)s2)cc1 | 0.9% | 2.3% | 1.41µM* | 0.891µM* | 3.8 | 8.3%

From PubChem
